Measured values from PubChem BioAssay (NCI).
Compounds without any hit were thinned out: in the full panel of roughly 83,000, 20% have a hit.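 A percent growth of 40 corresponds to 60% growth inhibition; 0 means no net growth; -100 means all cells died. Active threshold: below 10.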 A number with no mark means an inactive call. Active and inactive are the calls of the source.

These molecules were tested on MDA-MB-468 breast (assay: NCI-60 one-dose screen, 48 h (100 = growth as untreated, 0 = no growth, -100 = all killed)). Settings: 10 µM unless noted.

**Q.** Which growth does the source give for `O=[N+]([O-])c1ccc(-c2nc(N3CCOCC3)c3c4c(sc3n2)CCCC4)cc1` here?
**A.** 94.8%

**Q.** Which growth does the source give for `CCCCCCCCCCSc1ncnc2nc[nH]c12` here?
**A.** 8.95% (active)

**Q.** `COc1cccc(CNc2ccc3ncnc(Nc4ccc(F)c(Cl)c4)c3c2)c1` was tested. Which growth did it give?
**A.** -19.6% (active)

**Q.** How did the growth turn out when `COc1cccc2nc(Nc3cccc(NC(=O)c4cc(N5CCOCC5)cc(C(F)(F)F)c4)c3)ccc12` was run?
**A.** 67.3%

**Q.** For `Cc1cccc(NC(=O)[C@@H]2c3ccccc3C(=O)N(c3ccc(Cl)cc3)[C@H]2c2ccc(Cl)cc2)n1`, which growth is on record?
**A.** 17.7%

**Q.** `O=C(Nc1ccc2ncnc(Nc3cccc(C(F)(F)F)c3)c2c1)c1cccs1` was tested. Which growth did it give?
**A.** -2.49% (active)

**Q.** With `N#Cc1ccccc1OCC(=O)Nc1nc2c(s1)COc1ccccc1-2` as the molecule, how does the growth read?
**A.** 98.7%

**Q.** With `CCOC(=O)c1sc(-c2ccc(OS(=O)(=O)c3ccc(C(C)(C)C)cc3)c(C=O)c2)nc1C` as the molecule, how does the growth read?
**A.** 1.65% (active)

**Q.** With `COC(=O)c1cccc(NC2=CC(=O)C(C)=C(C)C2=O)c1` as the molecule, how does the growth read?
**A.** 65.9%

**Q.** How did the growth turn out when `CC(=O)Oc1cc(OC(C)=O)c2ccccc2c1OC(C)=O` was run?
**A.** 72.7%

**Q.** For `CCOc1ccc(Br)cc1/C=N\N=C\c1cc(Br)ccc1OCC`, which growth is on record?
**A.** 128%

**Q.** `CC1CN(C2CCCCC2)C(=O)NC1=O` (stereo not given) was tested. Which growth did it give?
**A.** 108%

**Q.** For `O=C1c2cccc(NCCN=Cc3cc([N+](=O)[O-])ccc3O)c2C(=O)c2c(NCCN=Cc3cc([N+](=O)[O-])ccc3O)cccc21`, which growth is on record?
**A.** 43.4%

**Q.** With `NCCCc1nnc(CCC(=O)c2nc3ccccc3[nH]2)o1` as the molecule, how does the growth read?
**A.** 107%

**Q.** How did the growth turn out when `Brc1cccc(-n2ncc3c(Nc4ccc(-c5nnc(-c6ccccc6)o5)cc4)ncnc32)c1` was run?
**A.** 101%

**Q.** With `COc1cc(-c2cc(/C=C3\C(=O)Nc4ccc(Cl)cc43)[nH]n2)cc(OC)c1OC` as the molecule, how does the growth read?
**A.** 67.7%

**Q.** For `COc1cc2c(c(OC)c1OC)-c1ccc(N)c(=O)cc1[C@@H](NC(C)=O)CC2`, which growth is on record?
**A.** 0.226% (active)

**Q.** `COC1=CC(c2ccc[nH]2)=N/C1=C\c1[nH]c(C)c(CC(=O)NCc2ccccc2)c1C` was tested. Which growth did it give?
**A.** 27.3%

**Q.** With `CN(C)Cc1cn(-c2ncc(-c3ccc(C(F)(F)F)cc3)c(NC3CCCCCC3)n2)nn1` as the molecule, how does the growth read?
**A.** 82.9%

**Q.** Which growth does the source give for `O=C(NNC(=O)c1ccncc1)Nc1ccc([N+](=O)[O-])cc1` here?
**A.** 106%

**Q.** Which growth does the source give for `CCc1c(C(=O)N[C@@H](C(=O)OCc2ccccc2)C(C)O)[nH]c2ccc(Cl)cc12` (stereo not given in full) here?
**A.** 79.1%

**Q.** How did the growth turn out when `Cc1cc(N2CCSCC2)nc(NC2CCCC(Nc3ccnc4cc(Cl)ccc34)C2)n1` (stereo not given) was run?
**A.** -43.7% (active)

**Q.** With `C=C/C(C)=C/C[C@]1(C)[C@H](C)[C@@H](OC(=O)CCC)[C@H](O)[C@@]23C(=C[C@H](OC)C[C@@H]12)[C@@H](OC(=O)CCC)O[C@H]3OC(C)=O` as the molecule, how does the growth read?
**A.** -69% (active)

**Q.** With `Fc1ccc(COc2ccc(Nc3ncnc4sc5c(c34)CCCC5)cc2)cc1` as the molecule, how does the growth read?
**A.** 93.9%

**Q.** For `CC(C)(C)C(=O)Nc1nc2c(s1)CCc1ccn(S(=O)(=O)c3ccccc3)c1-2`, which growth is on record?
**A.** 88.7%

**Q.** How did the growth turn out when `CCCCCCCCCCCCCCCCCC1=NCCN1CS(=O)(=O)O` was run?
**A.** 99.2%

**Q.** With `N#Cc1cc(-c2ccnc(Nc3ccc(NC(=O)CCl)cc3)n2)ccc1N1CCCC1` as the molecule, how does the growth read?
**A.** -45.9% (active)

**Q.** `Fc1ccc2[nH]cc(-c3nonc3-c3c[nH]c4ccc(Br)cc34)c2c1` was tested. Which growth did it give?
**A.** 44.3%

**Q.** `CCN1C(=O)N(CC)C2C1NN=c1s/c(=C\c3ccc[nH]3)c(=O)n12` (stereo not given) was tested. Which growth did it give?
**A.** 5.56% (active)

**Q.** With `c1ccc(-c2nc(N3CCNCC3)c3oc(-c4ccccc4)nc3n2)cc1` as the molecule, how does the growth read?
**A.** -74% (active)

**Q.** How did the growth turn out when `COc1nc2c(cc1S(=O)(=O)c1ccccc1)CCc1c-2cnn1-c1cccc(Cl)c1` was run?
**A.** 60%

**Q.** For `COC(=O)[C@]12CC[C@@H](C)[C@H](C)[C@@H]1C1=CC[C@@H]3[C@@]4(C)CC(=O)[C@H](O)[C@@]5(C)COC(=C45)C[C@@]3(C)[C@]1(C)CC2`, which growth is on record?
**A.** -83.9% (active)

**Q.** How did the growth turn out when `CN1CCN(Cc2ccc(NC(=O)c3cncc(C#Cc4cnc(N)c5cccnc45)c3)cc2C(F)(F)F)CC1` was run?
**A.** 15.8%

**Q.** For `Nc1nc(=O)n([C@H]2C[C@H](O)[C@@H](CO)O2)cc1C=O`, which growth is on record?
**A.** 107%

**Q.** How did the growth turn out when `CCCc1cc(=O)oc2c3c(c4c(c12)OC(C)(C)CC4)OC(C)[C@H](C)[C@@H]3O` (stereo not given in full) was run?
**A.** 108%

**Q.** `O=C1OCC2=C1C(c1cccc([N+](=O)[O-])c1)c1cc3c(cc1N2CCO)CCC3` (stereo not given) was tested. Which growth did it give?
**A.** 4.98% (active)

**Q.** `C=CC(=O)Nc1ccc(Nc2nccc(-c3ccc(N4CCCC4)c(C#N)c3)n2)cc1` was tested. Which growth did it give?
**A.** -9.73% (active)

**Q.** `CNc1ncc(-c2ccc(C(F)(F)F)cc2)c(NC2CCCCCC2)n1` was tested. Which growth did it give?
**A.** 74.9%

**Q.** Which growth does the source give for `C=C(C)[C@@H]1CC[C@]2(C)[C@H](CC[C@@H]3[C@@H]([C@@](C)(O)CCC=C(C)C)CC[C@]32C)[C@@]1(C)CCC(=O)O` here?
**A.** 8.85% [100 µM] (active)

**Q.** `O=C(CCCCCCN1CC(=O)N2[C@@H](c3ccccc3)c3[nH]c4ccccc4c3C[C@H]2C1=O)NO` was tested. Which growth did it give?
**A.** 53.7%
